The record followed here is publication PMC5540273 (PLoS ONE, 2017).

What all share (settings): concentration: 1 μM, replicates: in singlicate; n = 1
In experiment [1] the test system is TNNI3K.
The test system of experiment [2] is T1, TRKA.
T1 construct: gene NTRK1

In experiment [3] the test system is TRKB.
Experiment [4] deals with T2, TRKC.
T2 construct: gene NTRK3

Experiment [5] concerns TRPM6.
Experiment [6] relates to TSSK1B.
For experiment [7], the system named is TSSK3.
For experiment [8], the system named is TTK.
For experiment [9], the system named is TXK.
Experiment [10] deals with TYK2(JH1domain-catalytic).
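Also: KINOMEscan kinase panel screen.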

Consider `O=C(Nc1ccccc1F)NC1CCN(c2ccnc(Nc3ccc(F)cc3)n2)CC1` [GSK1379800], for which the “%Inh” value was found to be 0% in experiment [1]; 0% in experiment [2]; 0% in experiment [3]; 6% in experiment [4]; 0% in experiment [5]; 1% in experiment [6]. In addition, the “%Inh” value in experiment [7] is given as 22%; in [8], 0%; in experiment [9], 46%; in [10], 28%.

For the molecule `COc1cc(Nc2nccc(N3CCC(NC(=O)c4cc5ccccc5s4)C3)n2)cc(OC)c1OC` (stereo not shown) [GSK1379760], the “%Inh” value in experiment [1] is listed as 0%; in [2], 21%; in experiment [3], 0%; in [4] it was 35%; in experiment [5], 17%; in experiment [6] it was 0%. Further, the “%Inh” value came out at 26% in experiment [7], 0% in experiment [8], 0% in experiment [9] and 28% in [10].

For the molecule `Cl.c1ccc(-c2ccc3c(Nc4ccc5[nH]ccc5c4)ccnc3c2)nc1` [GW440138], the “%Inh” value turned out to be 0% in experiment [1]; 0% in [2]; 9% in [3]; 23% in experiment [4]; 0% in [5]; 0% in [6]. The “%Inh” value in experiment [7] was 5%; in experiment [8], 0%; in experiment [9], 0%; in experiment [10] it was 29%.

With `Cl.Cl.NCC(NCc1ccc(-c2ccnc3[nH]ccc23)s1)c1ccccc1` (stereo not shown) [GSK1321565], the “%Inh” value in experiment [1] is given as 0%; in experiment [2], 98.5%; in [3], 72%; in [4] it was 70%; in [5], 0%; in experiment [6] it was 38%. Besides, the “%Inh” value in experiment [7] worked out at 16%; in experiment [8], 0%; in experiment [9] it was 25%; in [10], 80%.

Consider `Nc1ncc(-c2ccc3nccc(-c4ccncc4)c3c2)cc1S(=O)(=O)N1CCOCC1` [GSK1627798], for which the “%Inh” value in experiment [1] stood at 0%; in experiment [2] it was 90.2%; in experiment [3], 90.7%; in [4] it was 74%; in experiment [5] it was 0%; in experiment [6], 0%. Further, the “%Inh” value is 0% in experiment [7], 8% in experiment [8], 0% in experiment [9] and 0% in [10].

For the molecule `NCCCC(NC(=O)c1cc(Br)c(-c2ccnc3[nH]ccc23)s1)c1ccccc1.O=C(O)C(F)(F)F.O=C(O)C(F)(F)F` (stereo not shown) [GSK1287544], the “%Inh” value was determined as 0% in experiment [1]; 53% in experiment [2]; 11% in experiment [3]; 17% in experiment [4]; 16% in [5]; 17% in experiment [6]. Further, the “%Inh” value is given as 1% in [7], 21% in experiment [8], 18% in experiment [9] and 75% in experiment [10].

Consider `CCn1c(-c2nonc2N)nc2c(C#CC(C)(C)O)nc(OC[C@H](N)c3ccccc3)cc21` [GSK943949], for which the “%Inh” value in experiment [1] is reported as 0%; in experiment [2] it was 18%; in [3], 0%; in experiment [4], 18%; in [5], 0%; in experiment [6], 49%. The “%Inh” value was 82% in experiment [7], 15% in [8], 8% in experiment [9] and 19% in experiment [10].

As for `O=C(O)C(F)(F)F.O=C(O)C(F)(F)F.O=c1[nH]ccc2nc(N[C@@H]3CCCNC3)nc(Nc3ccc(S(=O)(=O)N4CCOCC4)cc3)c12` [GSK2177277], the “%Inh” value is given as 15% in experiment [1]; 100% in [2]; 92.5% in experiment [3]; 98% in experiment [4]; 19% in experiment [5]; 95.1% in [6]. The “%Inh” value is recorded as 99.7% in [7], 96.8% in [8], 35% in experiment [9] and 99.7% in experiment [10].

For the molecule `Cc1cccc(Nc2nc(N[C@H]3CCNC3)ncc2C(N)=O)c1.Cl` [GSK2197149], the “%Inh” value in experiment [1] is given as 0%; in [2] it was 93.3%; in [3] it was 0%; in experiment [4], 18%; in experiment [5], 34%; in experiment [6], 13%. The “%Inh” value in experiment [7] came to 29%; in experiment [8], 29%; in experiment [9], 15%; in experiment [10], 46%.

Take `Cc1ccc(F)c(C(=O)Nc2cccc(-c3nn4ccccc4c3-c3ccnc(Nc4cccc(F)c4)n3)c2)c1F` [GSK361061]: the “%Inh” value in experiment [1] worked out at 37%; in [2] it was 33%; in [3], 0%; in experiment [4], 0%; in experiment [5], 36%; in experiment [6], 10%. Besides, the “%Inh” value in experiment [7] was found to be 19%; in [8] it was 39%; in experiment [9], 52%; in experiment [10], 0%.

Regarding `COCCOCCOc1cc2ncc3c4ccc(C#N)cc4[nH]c3c2cc1OC`, the “%Inh” value in experiment [1] came to 9%; in experiment [2] it was 98%; in experiment [3] it was 90%; in experiment [4] it was 78%; in experiment [5] it was 0%; in experiment [6], 0%. Also, the “%Inh” value in experiment [7] was 0%; in [8], 26%; in experiment [9] it was 4%; in [10], 0%.

As to `COc1cccc(-c2ccc3c(NC(=O)C4CC4)n[nH]c3n2)c1` [SB-710903], the “%Inh” value in [1] is reported as 5%; in experiment [2] it was 0%; in [3], 66%; in [4] it was 58%; in [5], 0%; in experiment [6] it was 0%. Further, the “%Inh” value in experiment [7] is recorded as 3%; in [8] it was 0%; in experiment [9], 0%; in experiment [10] it was 52%.

For the molecule `Cn1cc(-c2ccc3c(c2)CCN3C(=O)Cc2cccc(Cl)c2)c2c(N)ncnc21` [GSK2606590], the “%Inh” value amounted to 0% in experiment [1]; 73% in experiment [2]; 54% in experiment [3]; 57% in [4]; 0% in experiment [5]; 20% in experiment [6]. For the same molecule, the “%Inh” value in [7] was 17%; in experiment [8] it was 30%; in experiment [9] it was 0%; in experiment [10], 10%.

Regarding `Nc1n[nH]c2cnc(-c3ccccc3)cc12` [SB-642124], the “%Inh” value in experiment [1] is listed as 0%; in [2], 0%; in experiment [3], 28%; in [4], 20%; in experiment [5], 9%; in experiment [6], 30%. The “%Inh” value in [7] worked out at 12%; in experiment [8], 0%; in experiment [9] it was 3%; in [10], 79%.

On to `Cl.NC(=O)c1cccc(Nc2nccc(Nc3ccc(Oc4c(Cl)cccc4Cl)c(Cl)c3)n2)c1` [GW659009], for which the “%Inh” value in experiment [1] is recorded as 0%; in [2], 20%; in experiment [3], 7%; in [4], 11%; in experiment [5], 36%; in [6] it was 8%. Moreover, the “%Inh” value in experiment [7] is on record as 88%; in experiment [8] it was 10%; in experiment [9], 0%; in experiment [10], 21%.

Take `c1ccc(Oc2ccc(Nc3ccnc4cc(-c5ccc(CNCCN6CCOCC6)o5)ccc34)cc2)nc1` [GW567145]: the “%Inh” value in experiment [1] is recorded as 0%; in experiment [2] it was 100%; in experiment [3] it was 53%; in experiment [4], 42%; in experiment [5] it was 14%; in [6], 0%. The “%Inh” value in experiment [7] is recorded as 2%; in experiment [8], 7%; in [9], 1%; in experiment [10], 0%.
